hNpr1 antagonist: Natriuretic polypeptide receptor (hNpr1) antagonism - Primary qHTS | Atrial natriuretic peptide receptor 1 (Homo sapiens), P16066 | HEK293 hNpr1 GloSensor cGMP, ANP-stimulated luminescence | Potency, µM (doses to about 46.3 µM), inactives show at the top dose activity change, negative = inhibition, usual class: inhibitors | actives 1.6% (n = 76,000); calls by dose curve; note: nearly all actives have a fitted effect of over 60% in size
Target sequence (P16066 whole entry, looked up): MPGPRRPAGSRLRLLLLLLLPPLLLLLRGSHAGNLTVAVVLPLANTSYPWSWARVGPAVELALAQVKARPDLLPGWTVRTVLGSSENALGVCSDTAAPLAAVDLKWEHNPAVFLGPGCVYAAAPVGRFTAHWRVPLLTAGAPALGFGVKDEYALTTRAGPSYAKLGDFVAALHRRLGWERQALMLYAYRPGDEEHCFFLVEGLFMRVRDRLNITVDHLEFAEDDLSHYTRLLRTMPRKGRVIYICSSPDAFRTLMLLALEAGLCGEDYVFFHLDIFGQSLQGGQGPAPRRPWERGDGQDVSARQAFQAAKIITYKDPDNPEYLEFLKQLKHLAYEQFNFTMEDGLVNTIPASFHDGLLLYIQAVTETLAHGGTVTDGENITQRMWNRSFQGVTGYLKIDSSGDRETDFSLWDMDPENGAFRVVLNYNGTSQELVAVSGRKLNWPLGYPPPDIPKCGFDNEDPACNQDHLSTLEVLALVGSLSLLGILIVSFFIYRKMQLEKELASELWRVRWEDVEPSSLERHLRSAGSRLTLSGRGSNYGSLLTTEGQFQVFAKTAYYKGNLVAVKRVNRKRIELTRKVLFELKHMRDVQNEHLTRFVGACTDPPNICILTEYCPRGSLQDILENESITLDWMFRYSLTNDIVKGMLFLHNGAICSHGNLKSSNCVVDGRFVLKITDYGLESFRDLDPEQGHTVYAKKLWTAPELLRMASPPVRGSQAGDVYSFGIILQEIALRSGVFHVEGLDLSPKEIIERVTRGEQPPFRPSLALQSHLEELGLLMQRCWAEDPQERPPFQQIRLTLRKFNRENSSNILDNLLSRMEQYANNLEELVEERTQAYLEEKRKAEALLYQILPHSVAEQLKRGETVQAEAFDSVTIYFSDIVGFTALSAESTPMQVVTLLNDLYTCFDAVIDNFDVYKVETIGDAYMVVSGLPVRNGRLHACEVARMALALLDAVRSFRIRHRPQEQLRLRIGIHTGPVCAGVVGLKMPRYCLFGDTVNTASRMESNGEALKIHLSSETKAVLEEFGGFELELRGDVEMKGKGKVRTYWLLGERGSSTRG
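HEK293 cells stably expressing human Npr1 and cGMP GloSensor pGS-40F, loaded 2 h with 2% GloSensor reagent, given compound 30 min at room temperature. Luminescence read before and 20 min after 0.1 nM hNppA.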
3T3 cytotox: Cytotoxic Profiling in NIH 3T3 Cell Line of Diverse Libraries Using Quantitative High-Throughput Screening; NIH 3T3 viability, CellTiter-Glo ATP luminescence, 48-72 h; Potency, µM (titrated, usually from 96.7 µM), for the others: at the highest dose activity change, negative = cytotoxicity, most hits filed as inhibitors; actives 4.3% (n = 94,000); AID 1345082, 2018; note: nearly all actives have a fitted effect of over 55% in size
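Mouse fibroblast NIH 3T3 cells, 400 per well, received compound via pintool and were incubated for 48 or 72 hr prior to CellTiter-Glo ATP luminescence measurement.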
HEK cytotox: Cytotoxic Profiling in HEK 293 Cell Line of Diverse Libraries Using Quantitative High-Throughput Screening; HEK 293 viability, ATP luminescence (CellTiter-Glo), 48-72 h; Potency, µM (doses to about 115 µM), without a hit: at the highest dose activity change, negative = cytotoxicity, usual class: inhibitors; actives 6.6% (n = 94,000); note: nearly all actives have a fitted effect of over 60% in size
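CellTiter-Glo luminescence (cellular ATP) was read after 48 or 72 hr of compound exposure at 37 degree Celsius. Cells were HEK 293 plated at 250 cells/well.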
FLuc inh: Firefly luciferase inhibition profiling of diverse chemical library using quantitative high-throughput screening | Luciferin 4-monooxygenase (Photinus pyralis), P08659 | purified P. pyralis luciferase, luminescence, biochemical | Potency, µM (doses to about 115 µM), actives largely listed as inhibitors | actives 2.5% (n = 76,000) | AID 1347043, 2019; note: nearly all actives have a fitted effect of over 65% in size
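Inhibitors were tested against purified firefly luciferase in a biochemical, low-substrate format (both substrates at 10uM) and luminescence measured with a CCD imager.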
Active calls of the source: *; i = inactive; ? = inconclusive; . = no result given; ! = not confirmed by another sample; [ ] = remark or other dose. Sampled rows, rich in hits. Any-hit rate of the full collection: about 11%. Unless noted, calls come from the whole dose curve; as a rule, active = well fitted curve in the direction sought with a large enough effect; inconclusive = small, poorly fitted or top-dose-only effect, or another doubt; inactive = no such curve, though single readings can be large; an effect the other way counts as inactive or inconclusive. % is set by controls: 0 for no effect and ±100 for the full control effect; potency is the fitted concentration of half-maximal effect.

SMILES	hNpr1 antagonist	3T3 cytotox	HEK cytotox	FLuc inh
CCN1C(=O)CN(C(=O)c2ccncc2)CC12CCOCC2	.	-19%	-1%	.
O=C(NC1CCN(CCn2nc3n(c2=O)CCCC3)C1)c1ccc2c(c1)OCO2 (centres undefined)	.	-6%	i	.
O=C(NCc1cccc(Cl)c1)C1CCN(C(=O)c2ncn3c2COC(c2ccccc2)C3)CC1 (centres undefined)	-14%	-19%	1%	20µM*
COc1cc(F)ccc1-c1cc(-c2c(C)noc2C)c2cncn2c1	2%[70.6 µM]	?	63µM*	i
CC1(c2ccccc2)CCCN(C(=O)c2cnc(-c3cccnc3)nc2)C1 (centres undefined)	0%	?	?	i
COc1ccc(-c2cnc([C@@H]3COCCN3Cc3ccccc3)[nH]2)cc1	-22%[70.6 µM]	?	?	i
CN(C)c1ccc(CN2CCCC3(CC(c4cccc(C(F)(F)F)c4)=NO3)C2)cc1 (centres undefined)	-3%	?	?	i
Cc1noc(C)c1-c1cc2cc(CO)oc2c(NCC2CCOCC2)n1	-12%[70.6 µM]	22µM*	?	i
CN1CC2(CCOC2)N(C2CCN(C(=O)COc3ccccc3)CC2)C1=O (centres undefined)	.	-36%	-19%	.
CN1Cc2c(cc(N3CCOCC3)nc2-c2cccc(C(F)(F)F)c2)C1=O	-17%[70.6 µM]	5.6µM*	-40%[172 µM]	i
O=C(Nc1ccccc1F)NC1CCN(Cc2cccc(-c3cccs3)c2)CC1	.	25µM*	25µM*	.
O=S(=O)(c1ccccc1F)N1CCC(CCc2nc(C3CCOCC3)no2)CC1	.	?	45µM*	.
COC1CCN(C(=O)c2ccc(C(C)(C)C)cc2)CC(=O)N(C)c2ccccc21 (centres undefined)	.	-25%	?	.
O=C1COc2ccc(-c3cn[nH]c3)nc2CN1Cc1ccccc1	-8%[70.6 µM]	28µM*	?	i
CCN1c2cc(C(=O)Nc3ccccc3F)ccc2C(=O)N2CCCC21 (centres undefined)	4%	-24%	?	?
O[C@H]1CC[C@@H](Cc2cc(-c3ccc(F)cc3)on2)O[C@@H]1CNC1CCOCC1	-30%[70.6 µM]	0%[174 µM]	i	?
COc1ccc2nc(C[C@@H]3C[C@@H](C(C)C)[C@H](CNC(=O)Nc4ccc(F)cc4)C=C3C)[nH]c2c1	-30%	40µM*	28µM*	i
O=C(c1ccc(F)cc1)N1CCC2(C1)C(=O)N(CCc1ccccc1)c1ccccc12 (centres undefined)	0%	?	40µM*!	i
O=C(NCCc1ccccc1)C1CCN(Cc2ccccc2-c2cccnc2)CC1	.	-24%	?	.
Cc1nn(C)c(C)c1S(=O)(=O)N1CCC2(CC1)c1[nH]c3ccccc3c1CCN2C	3%	-18%	89µM*	i
Cc1cc(-c2ccnc(-c3nnc(C)n3CCc3ccccc3)c2)ccn1	-11%[70.6 µM]	79µM*	?	i
Cc1ccccc1-c1ccnc(-c2nnc(C)n2Cc2ccncc2)c1	0%[70.6 µM]	-15%[138 µM]	?	i
COCCNC(=O)[C@@H]1Cc2cn(Cc3ccncc3)c3cccc(c23)[C@H](CC(C)C)N1	-3%[70.6 µM]	45µM*	45µM*	i
CNC(=O)CCn1ncc2cc(OC3CCc4cccc(-c5ccc(F)cc5)c43)ccc21 (centres undefined)	-19%[70.6 µM]	?	63µM*	i
O=C(Cc1c[nH]c2ncc(-c3ccccc3)cc12)NCc1ccncc1	2%[70.6 µM]	28µM*	?	i
SMILES	hNpr1 antagonist	3T3 cytotox	HEK cytotox	FLuc inh
COc1ccccc1Nc1ccnc(N2CCC(NC(=O)N(C)C)CC2)n1	.	-21%	?	.
COc1cccc(-c2ccc3onc(C)c3n2)c1	0%[70.6 µM]	?	?	?
FC(F)(F)c1ccnc(N2CCOCC3(CN(Cc4ccccc4)C3)C2)n1	1%[70.6 µM]	-24%[138 µM]	?	i
COCCNC(=O)c1nn(C)c2nc(-c3ccccc3OC)ccc12	.	-15%	0%	.
Cc1cnc(-c2ccncc2)n1CCC1CCN(C(=O)C(C)Oc2ccccc2)CC1 (centres undefined)	.	?	45µM*	.
COc1ccc(-c2noc(-c3cccn3CC(=O)NC3CCCCC3)n2)cc1F	-9%	3%	-26%	i
CNC(=O)c1cccc(-c2cnc3[nH]cc(CC(=O)Nc4ccccc4C)c3c2)c1	0%[70.6 µM]	?	?	?
O=C(NCC1CNCCOC1)c1ccc2nc(-c3ccc(F)cc3)cn2c1 (centres undefined)	-6%	?	?	?
COc1ccc(C(=O)NC2CCN(c3ccnc4ccnn34)C2)cc1 (centres undefined)	.	?	50µM*	.
CC(C)n1nc(OC(C)(C)C(=O)Nc2cccnc2)c2cc(CN3CCOCC3)ccc21	5%[70.6 µM]	28µM*	-26%[172 µM]	i
COc1ccccc1-c1[nH]nc2ncc(-c3cccc(O)c3)nc12	-5%[70.6 µM]	?	40µM*	i
COc1cccc(-c2cc(C3CCN(C(=O)c4cc(C)ccc4C)CC3)[nH]n2)c1	?	?	40µM*	i
CCc1ccc(NC(=O)Cn2c(N3CCC(C)CC3)nc(C)cc2=O)cc1	?	?	45µM*	i
COc1ccccc1N1CCN(C(=O)Nc2n[nH]c(Cc3ccccc3)n2)CC1	-17%	?	25µM*	i
O=C(NC[C@H]1O[C@H](Cc2cc(-c3ccc(F)cc3)on2)CC[C@@H]1O)c1ccc(F)cc1	16µM*	?	?	40µM*
O=S(=O)(NCCc1noc(-c2ccccc2)n1)c1ccc(Cl)cc1	?	28µM*	40µM*	i
CN1CC(=O)N(C2CCCNCC2)Cc2c1ncnc2N1CCN(Cc2ccccc2)CC1 (centres undefined)	.	i	i	.
CN1CC(=O)N(c2ccccc2)Cc2c1ncnc2N1CCc2ccccc2C1	-4%	?	?	i
O=C(c1ccc2cc[nH]c2c1)N1CCCC(Cc2noc(-c3cnccn3)n2)C1 (centres undefined)	0%	4%	-12%	i

Screening data from PubChem.
